# Measurements: the supplement of paper PMC6555819
# System: THRa homodimer (NR concentration 90 nM)
# Assay: PBM binding z-score (relative to random genomic background probes); higher = stronger binding; sequences stand for … in GC…GCGATTGACAGCGTAGAATGAAGG
# Procedure, shortened: (§1)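 Each nuclear receptor dimer, without ligand, was incubated for 1 h on custom Agilent 4×180K protein-binding microarrays. Binding was detected with antibodies against each partner (one per run), and scanned fluorescence was regression-normalized. The binding z-scores are referenced to random human genomic background probes.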
row,Sequence,PBM binding z-score
1,TCATATAGGTTATACAGGTGAAAGTCGGCATCTA,0.477
2,AGAACGAAGGCACGCTGAGTTGATAGCAGAGTAG,-1.12
3,CGTCAAAGTTCAACTACGGTAACGTAAAGCACGC,-0.22
4,AGAATGAGGTTATTAAGATAAGGGAATTGCGGTC,0.273
5,TTACCAAGGTGAGCTGAGGACGTTGATCCAACTC,1.6
6,TAGCGTAGGTCATGCGGGCCAGTATAGTGTCGGC,-0.424
7,TCAGATAGGTAAAAGGTGAAAGTCGGTGTGGTAA,0.528
8,GCTTGTAGACCAAGGTTAAGAAAGACTAAGCTAA,-0.368
9,CCGACTGGGGCAAAGGTTACAATACTCAGTACGA,-0.161
10,CCTACTGGGCCACGAAAGGTCACTGATTCAGTGA,1.03
11,GGAACGATGGCAAAGTTGATAGCATCTGTCGACG,-1.03
12,ATCTCTAGGTAACCAAGTTCAGTTAATGCCGAAC,1.43
13,ATATGAAGGTTAAGGGTCATTCAGGTTGGTTCGC,1.5
14,CCGACTGGGGCAAACGTTACCATACTCAGTACGA,-0.206
15,TCATATAGGTAAAGGTCAAAGTCGAACGATATGA,0.708
16,TCGAGCAGGTTAGGGGCATTCAGAATGGCGTCGA,-0.36
17,ACAGACAGGTGATGGAGGTAACTCAGGCTATCAT,0.503
18,ACTCGGAGGACAAAGGTCAGTGCTACGCCAGTGA,0.657
19,CCTACTGGGCCAGAAAGGTCATTGATGCCGATAA,0.378
20,TTACCAAGGTGACAGGTCGTTGATGCACGCCTTG,1.19

row,Sequence,PBM binding z-score
1,CTCGAAAGGTCGTGCTCAGGGGAGTATACCAAAC,0.415
2,ACTTGCGGGTCAACGAGGTTATAGCACGCGTATA,1.31
3,CCTACTGGGCCATTCACAGGTCATTGATCATATG,0.728
4,CCAGACAGGTGAGAAGGTAACTCAACCTCGATTA,0.31
5,TCTTGTAGATCAACAGGAGGTTTAGAAAGATCGA,-0.597
6,TCTATTAGTTGATTAGGGAAACCGAAACAGCGGA,0.159
7,CTACCAACGTGAACAAGGTCGTTGATTACTATTC,1.41
8,GCTAGCAGGCCATTCGGGTCACTCAATGACGGGC,1.75
9,TGGAGTAGGTTAGTCGGGGCATTCAGCCAACATA,0.985
10,ATATCTAGGTAAAGATAGTTCAGTGAATGCAAAT,-0.33
11,TCTTGTAGATCAAAGGTGAAGAAAGCCGAAGCCT,-0.461
12,TCTTGTAGATCACCAGGAGGTTAAGAAAGATCGA,-0.466
13,AGTCAAAGTTCACTGGGTAACGTAAGATTCAGCT,-0.189
14,ATCTCTACGTAACAAGTTCAGTGAAAGAGAGGAC,0.629
15,CCTAGCAGGCAAATCTGGGTCACTCAAGGCTTGA,0.513
16,CCTTACGGGTCACGAGGTGATAGCACGACGAGCG,0.888
17,TAGCCTAGGTTATTGGGCCAGTATAGTACGCATC,-0.377
18,ACTATTAGTTGACTTAGGGCAACCTATACGACGC,0.279
19,ACAGACAGGTGAGTCAAGGTAACTCAGCTGGACG,0.299

# System: VDR homodimer (NR concentration 270 nM)
# Assay: as above
# Procedure, shortened: as §1
row,Sequence,PBM binding z-score
1,TCATATAGGTTATACAGGTGAAAGTCGGCATCTA,0.534
2,AGAACGAAGGCACGCTGAGTTGATAGCAGAGTAG,-0.212
3,CGTCAAAGTTCAACTACGGTAACGTAAAGCACGC,3.69
4,AGAATGAGGTTATTAAGATAAGGGAATTGCGGTC,0.849
5,TTACCAAGGTGAGCTGAGGACGTTGATCCAACTC,-0.0863
6,TAGCGTAGGTCATGCGGGCCAGTATAGTGTCGGC,0.141
7,TCAGATAGGTAAAAGGTGAAAGTCGGTGTGGTAA,0.262
8,GCTTGTAGACCAAGGTTAAGAAAGACTAAGCTAA,-0.0799
9,CCGACTGGGGCAAAGGTTACAATACTCAGTACGA,0.239
10,CCTACTGGGCCACGAAAGGTCACTGATTCAGTGA,0.962
11,GGAACGATGGCAAAGTTGATAGCATCTGTCGACG,-0.827
12,ATCTCTAGGTAACCAAGTTCAGTTAATGCCGAAC,3.19
13,ATATGAAGGTTAAGGGTCATTCAGGTTGGTTCGC,4.67
14,CCGACTGGGGCAAACGTTACCATACTCAGTACGA,-0.371
15,TCATATAGGTAAAGGTCAAAGTCGAACGATATGA,2.32
16,TCGAGCAGGTTAGGGGCATTCAGAATGGCGTCGA,0.474
17,ACAGACAGGTGATGGAGGTAACTCAGGCTATCAT,-0.164
18,ACTCGGAGGACAAAGGTCAGTGCTACGCCAGTGA,1.11
19,CCTACTGGGCCAGAAAGGTCATTGATGCCGATAA,2.56
20,TTACCAAGGTGACAGGTCGTTGATGCACGCCTTG,0.797

row,Sequence,PBM binding z-score
1,CTCGAAAGGTCGTGCTCAGGGGAGTATACCAAAC,1.13
2,ACTTGCGGGTCAACGAGGTTATAGCACGCGTATA,3.69
3,CCTACTGGGCCATTCACAGGTCATTGATCATATG,1.17
4,CCAGACAGGTGAGAAGGTAACTCAACCTCGATTA,-0.0105
5,TCTTGTAGATCAACAGGAGGTTTAGAAAGATCGA,-0.584
6,TCTATTAGTTGATTAGGGAAACCGAAACAGCGGA,0.507
7,CTACCAACGTGAACAAGGTCGTTGATTACTATTC,1.88
8,GCTAGCAGGCCATTCGGGTCACTCAATGACGGGC,1.2
9,TGGAGTAGGTTAGTCGGGGCATTCAGCCAACATA,1.24
10,ATATCTAGGTAAAGATAGTTCAGTGAATGCAAAT,0.327
11,TCTTGTAGATCAAAGGTGAAGAAAGCCGAAGCCT,-0.594
12,TCTTGTAGATCACCAGGAGGTTAAGAAAGATCGA,0.109
13,AGTCAAAGTTCACTGGGTAACGTAAGATTCAGCT,4.09
14,ATCTCTACGTAACAAGTTCAGTGAAAGAGAGGAC,2.6
15,CCTAGCAGGCAAATCTGGGTCACTCAAGGCTTGA,-0.357
16,CCTTACGGGTCACGAGGTGATAGCACGACGAGCG,1.15
17,TAGCCTAGGTTATTGGGCCAGTATAGTACGCATC,-0.529
18,ACTATTAGTTGACTTAGGGCAACCTATACGACGC,0.34
19,ACAGACAGGTGAGTCAAGGTAACTCAGCTGGACG,-0.203
